Consider 53 compounds from PubChem BioAssay AID485341 (National Center for Advancing Translational Sciences (NCATS), 2010).

Out of some 330,000 compounds screened, about 1,700 (0.52%) were called active. Only a selection was taken, and actives are over-represented in it overall. Values without a mark were called inactive. The call rests on the fitted dose curve; in most records, active means well fitted inhibition curve with a large enough effect; inconclusive means small, poorly fitted or top-dose-only effect; inactive means no such curve, though single readings can be large or run the other way.
Potency means the concentration at half of the fitted maximal effect.

This assay deals with Beta-lactamase (Escherichia coli (strain K12)) (UniProt P00811). The experiment in a line: qHTS Inhibitors of AmpC Beta-Lactamase (assay without detergent). Further: nearly all actives have a fitted effect of over 20% in size. The conditions noted are these: AmpC nitrocefin hydrolysis, absorbance 480 nm, 0.0001% Triton; series mostly up to 57.1 µM; activity change, negative = inhibition: at the top concentration. Here is the method: NIH Molecular Libraries Probe Production Network [MLPCN] NIH Chemical Genomics Center [NCGC] Assay Provider: Professor Brian Shoichet, UCSF Assay Overview: This aggregation profiling approach exploits the sensitivity of aggregate formation to detergent. Inhibition of b-lactamase is measured in the presence and absence of 0.01% Triton X-100. This particular assay had the prescence of 0.01% Triton X-100. See Pubchem assay "Promiscuous and Specific Inhibitors of AmpC Beta-Lactamase (assay without detergent)" for related screen. Compounds that inhibit only in the absence of detergent are considered likely promiscuous aggregators. A screen of 1,030 compounds was performed in Brian Shoichet's lab in 96-well format. AmpC activity was measured by following the absorbance at 480 nm. Nitrocefin is a chromogenic substrate: while nitrocefin is yellow (lmax 390 nm), the product of its hydrolysis is red (lmax 486 nm, 17,000 M-1). AmpC beta lactamase was provided by Shoichet Lab, UCSF.
Chain of Beta-lactamase (Escherichia coli (strain K12)) (P00811 whole entry, looked up): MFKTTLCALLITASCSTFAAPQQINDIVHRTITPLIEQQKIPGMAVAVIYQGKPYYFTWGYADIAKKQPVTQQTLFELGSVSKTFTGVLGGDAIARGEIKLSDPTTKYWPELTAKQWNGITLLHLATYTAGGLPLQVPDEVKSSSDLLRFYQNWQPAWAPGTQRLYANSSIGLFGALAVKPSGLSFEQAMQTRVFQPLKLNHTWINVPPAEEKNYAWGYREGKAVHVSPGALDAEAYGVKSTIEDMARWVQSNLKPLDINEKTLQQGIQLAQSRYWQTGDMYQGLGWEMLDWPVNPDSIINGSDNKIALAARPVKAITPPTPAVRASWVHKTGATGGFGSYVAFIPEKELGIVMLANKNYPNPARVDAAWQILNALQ
Buffer: 20 mM phosphate buffer, pH 7.0 Triton X-100: No Detergent screen: 0.0001%, Detergent screen: 0.01%. Reagents/Controls: Buffer in columns 3 and 4 as negative control (no enzyme). 5.3 nM AmpC in columns 1, 2, 5-48. Titration of UCSF compound 9 control (from 10 mM, then 1:2) pin-transferred to column 2. Column 1 is neutral (100% activity). Assay Steps: Six uL of reagents were dispensed to 1536-well Greiner black clear bottom plates. Compounds and controls (23 nL) were transferred via Kalypsys PinTool. The plates were incubated for 15 min at room temperature, and then 2 uL of 800 uM solution of nitrocefin was added to start the reaction. The plates were immediately transferred to and read every 20 seconds for 4 min on ViewLux (Perkin-Elmer) High-throughput CCD imager using 480 nm absorbance protocol. During dispense, reagent bottles were kept submerged into 4 deg C water bath. Keywords: NIH Roadmap, MLSCN, MLI, MLSMR, qHTS, NCGC, AmpC Beta-Lactamase, Aggregation
(Quantitative high-throughput screening tests each substance at several concentrations.)
As for `CC(=O)Nc1cccc(C(=O)OCC(=O)Nc2nnc(-c3ccccc3)o2)c1`, the “activity change, negative = inhibition” value was -23.2%.

On to `COc1ccc(-c2cc(C(=O)N(C)CC(=O)Nc3ccccc3Cl)c3ccccc3n2)cc1OC`, for which the “activity change, negative = inhibition” value was 86.4%. Turning to `CC1=CC2=NC(=O)CC(C)(C(=O)N(CC(=O)NC(C)(C)C)Cc3ccccc3)N2C=C1` (stereo not drawn), the “activity change, negative = inhibition” value is -1.38%. Still for that read-out and setting: the figure for `CN(C)CCN(Cc1ccccc1)S(=O)(=O)c1csc(C(N)=O)c1` is -8.05%. Take `CC(C)c1ccc(Nc2nnc(SCC(=O)c3nnc(-c4ccccc4)o3)s2)cc1`: the Potency is 25.1 µM (active).

Take `CN1C(=O)C(CC(N)=O)N(NC(=O)c2ccc(Cl)cc2)C1=S` (stereo not drawn): the “activity change, negative = inhibition” value was -8.33%. Still for that read-out and setting: next, `CCN(CC)C(=O)C1CCC(C)(C(=O)O)C1(C)C` (stereo not drawn): -16.7%. On to `COCCN(CCOC)S(=O)(=O)c1ccc(C(=O)Nc2nc3c(s2)CCc2ccccc2-3)cc1`, for which the “activity change, negative = inhibition” value was 11.3%.

In the case of `Cn1c2cc(B(O)O)sc2c2cnn(Cc3ccccc3F)c(=O)c21`, the Potency was 2.82 µM (active). On to `O=C(O)CN1c2cccc3cccc(c23)S1(=O)=O`, for which the “activity change, negative = inhibition” value was -20.4%. In the case of `COc1cc2c(-c3ccc4c(c3)OCO4)c(-c3ccsc3)oc(=O)c2cc1OC`, the “activity change, negative = inhibition” value was -30.6%. For `O=C(Cn1nc(Cc2cccnc2)c2ccccc2c1=O)NCC1COc2ccccc2O1` (stereo not drawn), the “activity change, negative = inhibition” value is 9.49%. In the case of `O=C(/C=C/c1ccccc1)Oc1coc(CSc2ncccn2)cc1=O`, the “activity change, negative = inhibition” value is -0.374%. Still for that read-out and setting: the figure for `CC(C)CC(=O)N1CCN(Cc2cccc(Cl)c2)CC1` is -1.38%; for `CC(=O)N1CCN(S(=O)(=O)c2c(F)cc(F)c(Cl)c2F)CC1` it is -2.46%. As for `O=C(CSC(=S)N1CCOCC1)c1ccccc1`, the “activity change, negative = inhibition” value is -17%. For `Cc1cccc(C(C)C)c1NC(=O)COC(=O)C1CC(=O)N(Cc2ccccc2)C1` (stereo not drawn), the “activity change, negative = inhibition” value is 32.1%. With `O=C1C(Cl)=C(N2CCOCC2)C(=O)N1c1ccccc1`, the “activity change, negative = inhibition” value was -18.7%.

Turning to `Clc1cccc(CN2COc3c(cc(Cl)c4cccnc34)C2)c1`, the Potency is 35.5 µM (active). In the case of `O=C1OC(OC(=O)c2ccccc2Br)C(N2CCOCC2)=C1Cl` (stereo not drawn), the Potency was 4.47 µM (active). `CC(C)Cn1c(CN(Cc2ccccc2)Cc2ccccc2)nc2c1c(=O)n(C)c(=O)n2C`: the Potency is 3.55 µM (active). On the same count and under the same terms, the figure for `CCCOC(=O)c1[nH]c2c(c1C)C(=O)CC(c1cc(OC)c(OC)c(OC)c1)C2` (stereo not drawn) is 2.51 µM (active). As for `CCOC(=O)c1c(CNCc2ccccc2F)c2sc(C)cc2n1C`, the “activity change, negative = inhibition” value is -10.1%.

Regarding `Nc1cc(N)nc(SCC(=O)Nc2cccc(S(=O)(=O)N3CCCCC3)c2)n1`, the Potency is 25.1 µM (active). `O=C(NCc1ccccc1Cl)C(=O)NCC1CCCN1S(=O)(=O)c1cccs1` (stereo not drawn): the “activity change, negative = inhibition” value was 68%. Same read-out and setting: next, `CCOc1ccc(-n2cnc3c(=O)[nH]c(N)nc32)cc1`: -18.8%; `c1nc(COc2nsnc2N2CCOCC2)cs1`: 20.9%; `Cc1cc2ncn(CCCCOc3ccccc3)c2cc1C`: 38.5%. Same read-out and setting: the figure for `CN(C)/N=C/c1cc(Cl)cc([N+](=O)[O-])c1O` is -14.3%. As for `CCOC(=O)c1sc(NC(=O)CSc2n[nH]c(CC)n2)nc1C`, the “activity change, negative = inhibition” value is -18.1%.

Consider `Cn1c(=O)n(C)c2cc(NS(=O)(=O)c3ccc(F)cc3)ccc21`, for which the activity change, negative = inhibition was -28.5% [at 2.29 µM]. The same measure, in the same setting: next, `COc1ccccc1CCNC(=O)C(=O)NCCC1CCCCN1S(=O)(=O)c1cccs1` (stereo not drawn): -16.3%; `Cc1ccc(C(=O)NNc2ncnc3ccccc23)cc1`: -20.7%; `COC(=O)c1c(NC(=O)c2ccc(S(=O)(=O)N3CCOCC3)cc2)sc2c1CCN(C(C)C)C2`: 150%. For the compound `C=CCC1=C/C(=C\c2c(N)n3nc(CC(=O)N4CCOCC4)sc3nc2=O)C=C(OC)C1=O`, the “activity change, negative = inhibition” value is 26.6%.

Take `CC(=O)N1C(=O)/C(=C2\SC(=S)N(NC(=O)c3ccc(O)cc3)C2=O)c2ccccc21`: the Potency was 20 µM (active). On to `CCC(=O)N(Cc1ccccc1)c1ccccn1`, for which the “activity change, negative = inhibition” value was -9.04%. Still for that read-out and setting: next, `CC(C)CCN1NC2(CCC(C)CC2)NC1=S` (stereo not drawn): -6.11%; `COc1ccc(C(=O)CC(=O)C(=O)Nc2cc([N+](=O)[O-])ccc2OC)cc1`: -18.2%. Still for that read-out and setting: the figure for `COc1ccc(C(C#N)Nc2ccccc2C)cc1` (stereo not drawn) is 12.4%. With `Cc1ccc(C)c(NC(=O)CSc2nnc(Cc3cccn3C)n2-c2ccc(F)cc2)c1`, the “activity change, negative = inhibition” value was 80.5%. The same measure, in the same setting: next, `COc1cccc(Nc2nnc(SCC(=O)N3CC(=O)Nc4ccccc43)s2)c1`: -48.4%. On to `CC(O)c1nc2c(c(=O)n(C)c(=O)n2C)n1C` (stereo not drawn), for which the “activity change, negative = inhibition” value was -0.321%. Same read-out and setting: the figure for `CC1CCN(C(=O)/C(=C\c2ccccc2F)NC(=O)c2ccccc2)CC1` is 9.38%; for `CC(C)C(=O)Nc1nnc(Sc2ccc(N(C)C)cc2)s1` it is -52%; for `CC(C)N(C(=O)CSc1nnc(NC2CC2)s1)c1ccccc1` it is -17.1%. With `Cc1ccc(NC(=O)CCNC(=O)c2ccc([N+](=O)[O-])cc2)cc1S(=O)(=O)N1CCOCC1`, the “activity change, negative = inhibition” value is -16.7%. Still for that read-out and setting: the figure for `COc1ccc(C)cc1Nc1nc(C)nc2c1oc1ccccc12` is -2.54%. The same measure, in the same setting: the figure for `O=C(NC1CC1)C1=C[C@H](c2c[nH]c3ccccc23)C[C@H](OCc2ccc(CO)cc2)O1` is 67.4%; for `Cn1c(=NC(=O)c2ccc3c(c2)OCCO3)sc2cc(S(C)(=O)=O)ccc21` it is -16.1%; for `Cc1cc(NC(=O)CSCc2ccccc2C)no1` it is -5.58%. Still for that read-out and setting: the figure for `COc1ccccc1C(=O)NCC(=O)OCC(=O)Nc1nnc(-c2ccccc2)o1` is -23.1%.

Regarding `Cc1nn(Cc2ccc(Cl)c(Cl)c2)c(C)c1NC(=O)c1cc(C2CC2)on1`, the Potency is 10 µM (active).
